# C diff HTS = C. difficile growth inhibitors, primary screen, HTS. 0.25% of 86,000 active. growth activity, negative = inhibition, % at 16 µg/mL (by protocol). Clostridium difficile clinical isolate growth, OD600, 24 h; stronger effect = lower value. AID 1259249, 2017;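 active = mean growth activity at or below -80% and every replicate also at or below -80%; inconclusive = mean at or below -80% but some replicate above -80%; inactive = mean growth activity above -80%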;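 note: 0% = DMSO wells and -100% = levofloxacin 16 µg/mL wells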
# Pf Dd2 growth = P. falciparum Dd2 growth inhibitors, primary screen, SYBR Green fluorescence, single dose replicates | 72 h; stronger effect = lower value | activity change, % at 10 µM | 2.3% of 94,000 active | AID 1159554, 2015; in the data active = activity change below about -80%; inconclusive = no clear call, values can overlap the other calls
# Starred values were filed as active, the others as inactive; ? = inconclusive; . = not tested or not shown; ! = not active in a repeat. In the library only some 2.4% were active in any assay of this set; here they are far more common.
SMILES,C diff HTS,Pf Dd2 growth
C[C@@H]1CN([C@@H](C)CO)C(=O)Cc2cc(NC(=O)Nc3ccccc3)ccc2O[C@H]1CN(C)Cc1ccc(-c2ccccc2)cc1,46.6,-88.0*
C[C@H]1CCCCO[C@@H](CN(C)C(=O)Nc2ccc(C(F)(F)F)cc2)[C@@H](C)CN([C@@H](C)CO)C(=O)c2cc(NS(=O)(=O)c3ccc(F)cc3)ccc2O1,3.7,-45.7
COc1ccccc1NC(=O)N(C)C[C@H]1OCc2ccccc2-c2c(n(C)c3ccccc23)C(=O)N([C@@H](C)CO)C[C@H]1C,.,-39.6
CO[C@H]1CN(C)C(=O)c2cc(NC(=O)Cc3ccccc3)ccc2OC[C@@H](C)N(C(=O)c2ccccc2F)C[C@H]1C,.,-68.0
CN1C(=O)c2cc(NC(=O)c3cccs3)ccc2OC[C@@H]2O[C@@H](CC(=O)NCCN3CCCCC3)CC[C@H]21,-2.2,-26.9
COc1ccc(CN(C)C[C@H]2OCCCC[C@@H](C)Oc3ccc(NC(=O)Nc4ccc(C(F)(F)F)cc4)cc3C(=O)N([C@H](C)CO)C[C@@H]2C)cc1,-35.6,-66.0
C[C@H]1CN([C@@H](C)CO)C(=O)c2cc(C#CCN(C)C)cnc2O[C@@H]1CN(C)C(=O)Nc1cccc(F)c1,-2.9,0.8
CC(C)NC(=O)Nc1ccc2c(c1)CC(=O)N([C@@H](C)CO)C[C@@H](C)[C@H](CN(C)Cc1ccc(Cl)c(Cl)c1)O2,3.7,-82.0*
CN(C)CCCNC(=O)C[C@H]1CC[C@H]2[C@H](COc3ccc(NC(=O)c4ccc5c(c4)OCO5)cc3C(=O)N2C)O1,6.3,9.3
CC(C)(C)[S@@](=O)N1Cc2cc(C(=O)NC3CCC3)nc(-c3cccc(Br)c3)c2[C@H]1CCO,6.1,-76.8
CC(C)(C)[S@@](=O)N1Cc2cc(C(=O)N[C@@H]3CCN(Cc4ccccc4)C3)nc(-c3cccc(-c4ccncc4)c3)c2[C@H]1CCO,1.4,-78.5
C[C@@H]1CN([C@H](C)CO)C(=O)c2cccc(NC(=O)c3ccc(-c4nccs4)cc3)c2O[C@H]1CN(C)Cc1ccc(C(=O)Nc2ccccc2N)cc1,5.2,-90.8*
COCC(=O)N1CCC2(CC1)CN(Cc1cccc(F)c1)[C@@H](CO)c1c2c2ccc(OC)cc2n1C,6.9,-50.2
C/C=C/c1cnc2c(c1)C(=O)N([C@H](C)CO)C[C@H](C)[C@H](CN(C)Cc1ccncc1)O2,-10.8,40.6
C[C@@H]1CCCCO[C@H](CN(C)CC2CCCCC2)[C@@H](C)CN([C@H](C)CO)C(=O)c2cc(NC(=O)Cc3ccccc3)ccc2O1,28.1,-83.5*
CCCN(C)C[C@H]1OCCCC[C@@H](C)Oc2ccc(NC(=O)Cc3ccccc3)cc2C(=O)N([C@H](C)CO)C[C@H]1C,-2.0,-44.4
COc1ccc(S(=O)(=O)Nc2ccc3c(c2)C(=O)N([C@H](C)CO)C[C@H](C)[C@@H](CN(C)Cc2ccc(Cl)c(Cl)c2)OCCCC[C@@H](C)O3)cc1,13.1,-90.5*
CO[C@@H]1CN(C)C(=O)c2cc(NC(=O)Nc3cccc(Cl)c3)ccc2OC[C@@H](C)NC[C@@H]1C,.,-84.8*
COc1cccc(C#Cc2ccc([C@H]3[C@@H](CO)N(C(=O)C4CCCCC4)[C@H]3C#N)cc2)c1,-7.3,-94.8*
CCNC(=O)C[C@H]1CC[C@H]2[C@@H](COC[C@@H](O)CN2C(=O)Nc2ccc(C(F)(F)F)cc2)O1,-101.6*!,-9.4
C[C@@H]1CCCCO[C@H](CN(C)CC2CC2)[C@H](C)CN([C@@H](C)CO)C(=O)c2cc(NC(=O)Nc3ccc(C(F)(F)F)cc3)ccc2O1,5.8,-80.2*
COc1ccc(NC(=O)Nc2ccc3c(c2)C(=O)N([C@H](C)CO)C[C@H](C)[C@H](CN(C)Cc2ccc(C(F)(F)F)cc2)OCCCC[C@@H](C)O3)cc1,11.8,-25.2
Cc1noc(C)c1S(=O)(=O)Nc1ccc2c(c1)C(=O)N([C@H](C)CO)C[C@H](C)[C@@H](CN(C)C(=O)Nc1cccc3ccccc13)OCCCC[C@@H](C)O2,14.2,-52.4
COc1cccc(C#Cc2cnc3c(c2)C(=O)N([C@H](C)CO)C[C@H](C)[C@H](CN(C)C(=O)C2CCC2)O3)c1,9.1,-32.0
COCC(=O)N1CC2(C1)CN(Cc1ccccc1F)[C@H](CO)c1[nH]c3cc(OC)ccc3c12,8.5,-88.4*
SMILES,C diff HTS,Pf Dd2 growth
C[C@H]1CCCCO[C@H](CN(C)C(=O)Nc2ccc(C(F)(F)F)cc2)[C@@H](C)CN([C@@H](C)CO)C(=O)c2cc(NC(=O)Nc3ccc(F)cc3)ccc2O1,5.4,-80.3*
COc1ccc(CN(C)C[C@@H]2OCCCC[C@@H](C)Oc3ccc(NS(=O)(=O)c4cccs4)cc3C(=O)N([C@@H](C)CO)C[C@H]2C)cc1,-0.2,-46.9
C[C@]12CCC3C4(C=CC5(C=C4C(=O)c4ccc(F)c(F)c4)C[C@@H](O)CC[C@]35C)C1CC[C@@]2(O)CN1CCC(C(N)=O)CC1 (stereo partly drawn),-10.3,.
C[C@H]1CN([C@@H](C)CO)C(=O)c2c(c3ccccc3n2C)-c2ccccc2CO[C@@H]1CN(C)C(=O)Cc1ccccc1,6.0,-91.1*
C[C@H]1CN([C@@H](C)CO)S(=O)(=O)c2ccc(-c3ccncc3)cc2O[C@H]1CN(C)Cc1ccccc1,2.5,-35.4
C[C@@H]1CN([C@@H](C)CO)C(=O)c2cc(NC(=O)c3ccncc3)ccc2O[C@H]1CN(C)Cc1ccc(Oc2ccccc2)cc1,9.0,-6.6
CC(C)NC(=O)N(C)C[C@H]1OCCCC[C@H](C)Oc2ccc(NC(=O)Cc3ccccc3)cc2C(=O)N([C@@H](C)CO)C[C@H]1C,-3.5,-4.0
COc1ccc(NC(=O)N(C)C[C@H]2Oc3ccc(N(C)C)cc3CC(=O)N([C@H](C)CO)C[C@@H]2C)cc1,-1.8,-8.7
Cc1noc(C)c1NC(=O)N(C)C[C@@H]1Oc2ccc(NC(=O)Nc3ccc(F)cc3)cc2CC(=O)N([C@@H](C)CO)C[C@@H]1C,-1.1,16.0
C[C@@H]1CN([C@H](C)CO)S(=O)(=O)c2ccc(C#CCN(C)C)cc2O[C@H]1CN(C)CC1CCCC1,7.5,-76.7
C[C@@H]1CCCCO[C@@H](CN(C)Cc2ccc(Cl)c(Cl)c2)[C@H](C)CN([C@H](C)CO)C(=O)c2cc(NS(=O)(=O)c3ccc(F)cc3)ccc2O1,14.3,-83.6*
CCCNC(=O)N1[C@H](CO)[C@H](c2ccccc2-c2cccc(C)c2)[C@@H]1C#N,35.0,28.9
C[C@H]1CN([C@@H](C)CO)C(=O)Cc2cc(NS(=O)(=O)c3cn(C)cn3)ccc2O[C@H]1CN(C)Cc1ccc(Oc2ccccc2)cc1,-13.2,0.5
COc1cccc(NC(=O)N(C)C[C@H]2OCc3ccccc3-c3c(n(C)c4ccccc34)C(=O)N([C@@H](C)CO)C[C@@H]2C)c1,3.8,-84.9*
COc1ccccc1C#Cc1ccc2c(c1)[C@@H]1[C@@H](CCN1S(=O)(=O)c1cccc(C)c1)[C@H](CO)N2,14.3,-18.0
COc1ccc(NC(=O)N(C)C[C@@H]2Oc3ccc(NC(=O)Nc4ccc(F)cc4)cc3C(=O)N([C@H](C)CO)C[C@@H]2C)cc1,-2.8,-2.5
C[C@H]1CCCCO[C@H](CN(C)C(=O)Nc2ccc(F)cc2)[C@@H](C)CN([C@@H](C)CO)C(=O)c2cc(NS(=O)(=O)c3ccc(Cl)cc3)ccc2O1,.,-76.0
C[C@@H]1CN([C@@H](C)CO)C(=O)c2cc(NC(=O)Nc3ccc(C(F)(F)F)cc3)ccc2O[C@@H]1CN(C)CC1CCCCC1,31.2,-83.0*
C[C@H](CO)N1C[C@H](C)[C@H](CN(C)C(=O)Nc2cccc3ccccc23)Oc2ccc(NS(=O)(=O)c3ccc(Cl)cc3)cc2C1=O,-2.3,-12.2

# High-throughput results from PubChem BioAssay.
